This is part of a sample that, as a whole, favours compounds with a hit. Of some 83,000 tested, about 20% had one in any assay.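 Values shown are percent growth following 48 h exposure of cells in 96-well plates to a single concentration of compound; below 10 was considered active.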 Calls of active or inactive are those of the source.
Columns and labels:
Test in all cases: NCI-60 one-dose screen, 48 h (100 = growth as untreated, 0 = no growth, -100 = all killed)
Settings in all cases: 10 µM unless noted
K-562 leukemia = test system: K-562 leukemia
MALME-3M melanoma = test system: MALME-3M melanoma
MDA-MB-231 breast = test system: MDA-MB-231 breast
RXF 393 renal = test system: RXF 393 renal
SF-268 CNS = test system: SF-268 CNS
SF-295 CNS = test system: SF-295 CNS
SF-539 CNS = test system: SF-539 CNS
UACC-257 melanoma = test system: UACC-257 melanoma
M14 melanoma = test system: M14 melanoma
HCT-15 colon = test system: HCT-15 colon

Measured: growth

C=C1CC[C@@H]2[C@](C)(COC(C)=O)[C@H](OC(C)=O)CC[C@@]2(C)[C@@H]1CC(Nc1ccc(S(=O)(=O)Nc2cc(C)on2)cc1)C1=CCOC1=O (stereo not given in full)
active: K-562 leukemia 9.67% | SF-539 CNS 6.3% | HCT-15 colon 0.176%
inactive: MALME-3M melanoma 56.6% | MDA-MB-231 breast 61.1% | RXF 393 renal 29.8% | SF-268 CNS 67.3% | SF-295 CNS 100% | UACC-257 melanoma 68.9% | M14 melanoma 29.9%

C[C@@H]1CC[C@H]2[C@@H](C)C(O)O[C@@H]3O[C@]4(C)CC[C@@H]1[C@]32OO4 (stereo not given in full)
inactive: K-562 leukemia 10.8% | MALME-3M melanoma 28.3% | MDA-MB-231 breast 77.4% | RXF 393 renal 49.3% | SF-268 CNS 52.7% | SF-295 CNS 26.4% | SF-539 CNS 33.6% | UACC-257 melanoma 38.3% | M14 melanoma 29.8% | HCT-15 colon 10.7%

CC(C)C(=O)Cc1cnccn1
inactive: K-562 leukemia 114% | MALME-3M melanoma 111% | MDA-MB-231 breast 119% | RXF 393 renal 106% | SF-268 CNS 114% | SF-295 CNS 91% | SF-539 CNS 105% | UACC-257 melanoma 97.8% | M14 melanoma 112% | HCT-15 colon 107%

Cn1c(=O)c2nc(SCc3ccccc3)n(C)c2n(C)c1=O
inactive: K-562 leukemia 103% | MALME-3M melanoma 143% | MDA-MB-231 breast 97.7% | RXF 393 renal 112% | SF-268 CNS 106% | SF-295 CNS 117% | SF-539 CNS 101% | UACC-257 melanoma 111% | M14 melanoma 107% | HCT-15 colon 98.8%

CCN1C[C@@H](C)n2c(c(O)c3c(=O)n(Cc4ccc(F)c(Cl)c4)nc(C(=O)NC)c32)C1=O
active: MALME-3M melanoma 5.1% | RXF 393 renal 2.79% | SF-295 CNS 0.0694% | SF-539 CNS 3.53% | UACC-257 melanoma 3.7% | HCT-15 colon 6.16%
inactive: K-562 leukemia 42% | MDA-MB-231 breast 50.7% | SF-268 CNS 23.2% | M14 melanoma 30.4%

Cc1c(N(C)CS(=O)(=O)O)c(=O)n(-c2ccccc2)n1C
inactive: K-562 leukemia 102% | MALME-3M melanoma 94.1% | MDA-MB-231 breast 107% | RXF 393 renal 115% | SF-268 CNS 115% | SF-295 CNS 98.9% | SF-539 CNS 106% | UACC-257 melanoma 108% | M14 melanoma 103% | HCT-15 colon 103%

COc1ccc2nccc(/C=C/c3ccnc4ccc(OC)cc34)c2c1
inactive: K-562 leukemia 52.5% | MALME-3M melanoma 146% | MDA-MB-231 breast 114% | RXF 393 renal 37.4% | SF-268 CNS 71.3% | SF-295 CNS 129% | SF-539 CNS 106% | UACC-257 melanoma 153% | M14 melanoma 110% | HCT-15 colon 101%

O=c1c(O)cccn1CCCNCCCN(CCCn1cccc(O)c1=O)CCCn1cccc(O)c1=O
inactive: K-562 leukemia 117% | MALME-3M melanoma 108% | MDA-MB-231 breast 96% | RXF 393 renal 121% | SF-268 CNS 94% | SF-295 CNS 102% | SF-539 CNS 108% | UACC-257 melanoma 121% | M14 melanoma 103% | HCT-15 colon 99.2%

CSC1=Nc2c(c(C)c(-c3ccccc3)n2CCCN2CCCCC2)C2=NC(=O)C[C@H](C)N12
inactive: K-562 leukemia 11.6% | MALME-3M melanoma 56.5% | MDA-MB-231 breast 69.6% | RXF 393 renal 56.4% | SF-268 CNS 66.2% | SF-295 CNS 38.9% | SF-539 CNS 79% | UACC-257 melanoma 41.3% | M14 melanoma 59.8% | HCT-15 colon 81.2%

CCOc1cc(-c2ccc[nH]2)[nH]c1/C=C1\N=C(C)C(C(=O)OC)=C1C
active: K-562 leukemia -55.4% | MALME-3M melanoma -61.1% | MDA-MB-231 breast -62.6% | RXF 393 renal -72.5% | SF-268 CNS -55.7% | SF-295 CNS -69.8% | SF-539 CNS -66.7% | UACC-257 melanoma -56.7% | M14 melanoma -59.9% | HCT-15 colon -27%

COc1cc([C@@H]2c3cc4c(cc3C(O[C@@H]3O[C@@H]5CO[C@@H](c6cccs6)OC5[C@H](O)[C@H]3O)C3COC(=O)[C@@H]32)OCO4)cc(OC)c1O (stereo not given in full)
active: K-562 leukemia 4.5% | MALME-3M melanoma -28.7% | MDA-MB-231 breast -18.8% | RXF 393 renal -72.3% | SF-268 CNS -17.1% | SF-295 CNS -19.9% | SF-539 CNS -35.5% | UACC-257 melanoma -19.7% | M14 melanoma -43.2% | HCT-15 colon 5.54%

Clc1ccc(CCC(Cn2ccnc2)Sc2c(Cl)cccc2Cl)cc1 (stereo not given)
inactive: K-562 leukemia 30.5% | MALME-3M melanoma 60.3% | MDA-MB-231 breast 55.5% | RXF 393 renal 67.4% | SF-268 CNS 87.1% | SF-295 CNS 43.4% | SF-539 CNS 91.5% | UACC-257 melanoma 83.4% | M14 melanoma 54.9% | HCT-15 colon 34%

C[C@]12CC[C@@H]3c4ccc(O)c([N+](=O)[O-])c4CC[C@H]3[C@@H]1CC[C@@H]2NS(=O)(=O)c1ccc(C(F)(F)F)cc1
active: K-562 leukemia 6.98% | MDA-MB-231 breast -9.58% | RXF 393 renal -1.18%
inactive: MALME-3M melanoma 31% | SF-268 CNS 36% | SF-295 CNS 18.7% | SF-539 CNS 62.4% | UACC-257 melanoma 44% | M14 melanoma 34.2% | HCT-15 colon 18%

CC(=O)Oc1ccc(C23c4ccccc4C2(OC(C)=O)c2cc(OC(C)=O)ccc23)cc1 (stereo not given)
inactive: K-562 leukemia 63.4% | MALME-3M melanoma 137% | MDA-MB-231 breast 73.9% | RXF 393 renal 93.5% | SF-268 CNS 94.3% | SF-295 CNS 96.9% | SF-539 CNS 100% | UACC-257 melanoma 105% | M14 melanoma 104% | HCT-15 colon 65.8%

COc1cccc2c1O/C(=C\c1c([N+](=O)[O-])ncn1C)C2=O
inactive: K-562 leukemia 89.9% | MALME-3M melanoma 92.4% | MDA-MB-231 breast 119% | RXF 393 renal 113% | SF-268 CNS 98.3% | SF-295 CNS 98.2% | SF-539 CNS 100% | UACC-257 melanoma 93.5% | M14 melanoma 103% | HCT-15 colon 91.4%

CC1=NN(c2ccccc2Cl)C(=O)/C1=C\c1cn(S(=O)(=O)c2ccc(C)cc2)c2ccccc12
inactive: K-562 leukemia 138% | MALME-3M melanoma 114% | MDA-MB-231 breast 85.4% | RXF 393 renal 137% | SF-268 CNS 104% | SF-295 CNS 114% | SF-539 CNS 114% | UACC-257 melanoma 115% | M14 melanoma 82.1% | HCT-15 colon 105%

COc1ccc(Cn2cc3c(c2-c2ccccc2)CCc2cncnc2-3)cc1
inactive: K-562 leukemia 22.1% | MALME-3M melanoma 26.9% | MDA-MB-231 breast 50% | RXF 393 renal 55.3% | SF-268 CNS 63.1% | SF-295 CNS 24.3% | SF-539 CNS 59.7% | UACC-257 melanoma 74.9% | M14 melanoma 24.5% | HCT-15 colon 45.3%

CC[C@H](C)C(=O)O[C@H]1C[C@@H](C)C=C2C=C[C@H](C)[C@H](CC[C@@H]3C[C@@H](O)CC(=O)O3)[C@H]21
inactive: K-562 leukemia 104% | MALME-3M melanoma 89.7% | RXF 393 renal 97.7% | SF-268 CNS 42.7% | SF-295 CNS 28.8% | SF-539 CNS 95.9% | UACC-257 melanoma 83.5% | M14 melanoma 59.2% | HCT-15 colon 55.1%
active: MDA-MB-231 breast -35.3%

CCCCC1Nc2nc(SC)n(C)c(=O)c2CN(Cc2ccccc2)C1=O (stereo not given)
inactive: K-562 leukemia 141% | MALME-3M melanoma 132% | MDA-MB-231 breast 94.5% | RXF 393 renal 77.2% | SF-268 CNS 100% | SF-295 CNS 94.9% | SF-539 CNS 85.2% | UACC-257 melanoma 90.1% | M14 melanoma 89.8% | HCT-15 colon 81.9%

CCCCCCCCCCCCNc1ncnc2[nH]ncc12
inactive: K-562 leukemia 48.7% | MALME-3M melanoma 84.7% | MDA-MB-231 breast 68.6% | RXF 393 renal 96.4% | SF-268 CNS 84% | SF-295 CNS 54.8% | SF-539 CNS 77% | UACC-257 melanoma 50.2% | M14 melanoma 74.2% | HCT-15 colon 84.9%

Clc1cc(Cl)c(OCC#CI)cc1Cl
inactive: K-562 leukemia 69.5% | MDA-MB-231 breast 83.2% | SF-268 CNS 98.6% | SF-295 CNS 101% | SF-539 CNS 33.2% | M14 melanoma 37.7% | HCT-15 colon 42.1%
active: MALME-3M melanoma 0.95% | RXF 393 renal -11.9% | UACC-257 melanoma -3.08%

Nc1nc(SCC2(CCl)COC2)c2[nH]cnc2n1
inactive: K-562 leukemia 90.6% | MALME-3M melanoma 88.8% | MDA-MB-231 breast 104% | RXF 393 renal 113% | SF-268 CNS 98.5% | SF-295 CNS 110% | SF-539 CNS 99.6% | UACC-257 melanoma 99.1% | M14 melanoma 97% | HCT-15 colon 99.6%

CN1C(=O)/C(=C/c2nc(-c3cccc(F)c3)n3ccccc23)c2ccccc21
inactive: K-562 leukemia 79.7% | MALME-3M melanoma 57.6% | MDA-MB-231 breast 61.3% | RXF 393 renal 66.2% | SF-268 CNS 92% | SF-295 CNS 87.4% | SF-539 CNS 71.4% | UACC-257 melanoma 79.1% | M14 melanoma 73.1% | HCT-15 colon 93%

O=c1cc(-c2cccnc2)oc2c1ccc1ccccc12
inactive: K-562 leukemia 53.9% | MALME-3M melanoma 156% | MDA-MB-231 breast 70.7% | RXF 393 renal 68% | SF-268 CNS 54.8% | SF-295 CNS 70.1% | SF-539 CNS 54.6% | UACC-257 melanoma 82.9% | M14 melanoma 103% | HCT-15 colon 72.7%

CC/C(=C\c1ccc(N(C)C)cc1)c1ccncc1
inactive: K-562 leukemia 16.2% | MDA-MB-231 breast 51.6% | RXF 393 renal 91.1% | SF-268 CNS 71.7% | SF-295 CNS 49% | SF-539 CNS 58.6% | UACC-257 melanoma 75% | M14 melanoma 29.6% | HCT-15 colon 37.5%
active: MALME-3M melanoma 9.47%

O=C1Nc2ccc(F)cc2/C1=C/c1nc(-c2ccc(F)cc2)n2ccccc12
inactive: K-562 leukemia 106% | MALME-3M melanoma 91.3% | MDA-MB-231 breast 80% | RXF 393 renal 108% | SF-268 CNS 81.3% | SF-295 CNS 92.1% | SF-539 CNS 104% | UACC-257 melanoma 104% | M14 melanoma 83.2% | HCT-15 colon 105%

O=C(CN1CCCCC1)Sc1nnc2sc3ccccc3n12
inactive: K-562 leukemia 99.6% | MALME-3M melanoma 97.5% | MDA-MB-231 breast 97.4% | RXF 393 renal 108% | SF-268 CNS 102% | SF-295 CNS 110% | SF-539 CNS 101% | UACC-257 melanoma 102% | M14 melanoma 98% | HCT-15 colon 112%

Reference: PubChem BioAssay (NCI)
